# Source: PubChem BioAssay
# DT40 TDP1 no CPT: qHTS for Inhibitors of human tyrosyl-DNA phosphodiesterase 1 (TDP1): qHTS in cells in absence of CPT; DT40 Tdp1-/- hTDP1 cells, no CPT, ATP luminescence, 48 h; Potency, µM (doses to about 46.2 µM), without a hit: at the top dose activity change, negative = growth inhibition, most hits filed as inhibitors; hit rate 15% among 420,000; AID 686978, 2013; further: potency means the concentration at half of the fitted maximal effect; nearly all actives have a fitted effect of over 55% in size
#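 Readout: luminescence from CellTiter-Glo after 30 min in the dark at RT. Cells: DT40 Tdp1-/- with stable hTDP1, 400/well. Exposure: compounds alone, ≥48 hr, 37 °C.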
# IL1B secr inh: blocks inflammasome-driven IL-1 beta release. hit rate 4.7% among 360,000. THP-1 LPS/ATP IL-1B secretion, AlphaLISA, 16 h; active compounds read low. activity change, % at 57.5 µM. AID 743279; in the data active means activity change below about -50%; inconclusive means mostly about -30% to -49%
#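 THP-1 cells pretreated 1 hr with compounds (up to 57.5 uM final), then stimulated with LPS (250 ng/mL final) plus ATP (1.25 mM final); secreted IL-1B measured by AlphaLISA after 16 hr, decreased signal indicating inhibition.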
# HT1080 IDH1KD tx: kills HT-1080 cells with IDH1 knockdown; HT-1080 IDH1 knockdown viability, ATP luminescence, 48 h; Potency, µM (series often up to 46.1 µM), for the others: top-dose activity, negative = toxicity, most hits filed as cytotoxic; hit rate 2% among 360,000;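 further: potency means the concentration at half of the fitted maximal effect; 0% = DMSO wells and -100% = cell-free medium wells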
#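 CellTiter-Glo luminescence after 48 h compound exposure at 37 degrees C of IDH1-knockdown HT-1080 cells in 5% FBS RPMI. %Activity scaled between DMSO wells and cell-free media wells, with curves fitted and assigned curve classes.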
# HT1080NT lethal: kills 2HG-producing HT-1080-NT fibrosarcoma cells; hit rate 1.6% among 360,000; AID 686970; HT-1080-NT fibrosarcoma viability, CellTiter-Glo ATP luminescence, 48 h; Potency, µM (top dose mostly 46.1 µM), for the others: top-dose activity, negative = less viability, actives largely listed as cytotoxic;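 further: NT is the 2HG producing partner of a matched IDH1 knockdown line; potency means the concentration at half of the fitted maximal effect; 0% = DMSO-treated cells and -100% = media-only wells without cells; nearly all actives have a fitted effect of over 55% in size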
#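 A 48-hour cytotoxicity screen used HT-1080-NT cells plated 2 hours before compound delivery. ATP-based CellTiter-Glo luminescence measured viability, normalized to DMSO and no-cell controls.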
# TDP1 cell CPT: growth inhibition of DT40 Tdp1-/-;hTDP1 cells with camptothecin (screen for TDP1 inhibitors). chicken DT40 Tdp1-/-;hTDP1 cells + 20 nM CPT, ATP luminescence, 48 h. Potency, µM (highest dose often 46.2 µM), inactives show at the highest dose activity change, negative = growth inhibition, most hits filed as inhibitors. hit rate 12% among 420,000; further: potency means the concentration at half of the fitted maximal effect; nearly all actives have a fitted effect of over 55% in size
#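 Chicken DT40 Tdp1-/- cells complemented with human TDP1, 400 cells/well, exposed to compounds plus 20 nM camptothecin for at least 48 h at 37 C; viability read as ATP content by CellTiter-Glo luminescence.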
# Starred values were filed as active, the others as inactive; ? = inconclusive; · = no result shown. Rows were chosen to be rich in hits. Some 19% of all compounds tested hit in one or more screens of this group. Unless noted, the call rests on the fitted dose curve; in most records, active means well fitted curve in the direction sought with a large enough effect; inconclusive means small, poorly fitted or top-dose-only effect, or another doubt; inactive means no such curve, though single readings can be large; an effect the other way counts as inactive or inconclusive. Unless noted, on the % scale 0 is the no-effect control and ±100 the full control effect.
SMILES,DT40 TDP1 no CPT,IL1B secr inh,HT1080 IDH1KD tx,HT1080NT lethal,TDP1 cell CPT
CN1CCC(O)(c2ccc(Cl)cc2)C(C(=O)c2ccc(Cl)cc2)C1 (centres undefined),2.9µM*,-15,5%,-1%,2.6µM*
CCOc1ccc(NC(=O)CN(c2ccc(Cl)cc2C)S(=O)(=O)c2ccccc2)cc1,10µM*,·,·,·,8.2µM*
Cc1cc(C(=O)CS(=O)(=O)c2ccccc2)cc(C)c1OC(=O)N(C)C,18µM*,34,-16%,-17%,?
CC(=O)OC1CC(OC2C(O)CC(OC3C(O)CC(OC4CCC5(C)C(CCC6C5CCC5(C)C(C7=CC(=O)OC7)C(O)CC65O)C4)OC3C)OC2C)OC(C)C1OC1OC(CO)C(O)C(O)C1O (centres undefined),1.8µM*,-80*,1.3µM*,0.65µM*,1.5µM*
CC(CCN1CC1)=NNC(=O)Nc1cccc2ccccc12,8.2µM*,0,3%,5%,7.3µM*
COc1cccc(CCNCc2cccc(C(F)(F)F)c2)c1,?,-136*,-16%,-21%,-1%
O=c1ccc2cc(O[C@H]3OC(CO)C(O)C(O)C3O)c(O)cc2o1 (some centres undefined),4%,·,·,·,-10%
CNC(C)CC1CCCCC1 (centres undefined),-14%,·,·,·,-3%
COc1cccc(C(C)(O)c2nc(-c3cccc(F)c3)cs2)c1 (centres undefined),?,-15,-23%,?,?
COc1ccccc1-n1c(/C=C/c2ccc(O)cc2)nc2ccccc2c1=O,?,?,0%,-9%,?
COc1cccc(C(=O)c2c(N)c(-c3nc(-c4ccccc4)cs3)c3ccccn23)c1,21µM*,·,·,·,?
CCCCCCN1CCN(c2ccc(Cl)cc2)CC1,?,22,10%,1%,2%
CCOP(=O)(OCC)/C(=N/OC(=O)c1ccc(OC)cc1)C(N)=O,?,-3,?,-8%,-29%
Cc1nc(N2CCN(Cc3ccccc3)CC2)nc2c1C(=O)CC(C)C2 (centres undefined),16µM*,0,-19%,-4%,18µM*
CN(C)c1ccc(C=C2C=CC=C2)cc1,?,-27,26%,3%,?
O=C(Nc1ccc2oc(-c3ccccc3F)nc2c1)c1ccc2c(c1)OCCO2,15µM*,-54*,?,13µM*,10µM*
O=C1NCN(c2ccccc2)C12CCN(C(c1ccnc3ccccc13)c1nnnn1Cc1ccccc1)CC2 (centres undefined),?,-51*,-28%,?,?
C/C(=N\NC(N)=S)C12CC3CC(CC(C3)C1)C2,15µM*,?,6.3µM*,5µM*,23µM*
O=C(NCC(c1ccco1)N1CCCC1)c1cccc(S(=O)(=O)N2CCc3ccccc32)c1 (centres undefined),9.2µM*,-10,-24%,-7%,18µM*
CCC1C(c2cc(OC)c(OC)c(OC)c2)c2cc3c(cc2OC1N1CCCC1)OCO3 (centres undefined),4.1µM*,-18,?,?,5.2µM*
Cc1cc2oc(=O)cc(-c3cc4ccccc4o3)c2cc1OC(=O)N(C)C,?,24,-1%,-13%,15µM*
O=C(c1cccc(Cl)c1)C1CCCN(Cc2ccon2)C1 (centres undefined),?,8,-4%,2%,?
COC(=O)c1ccc(NC(=O)c2cccn(Cc3ccccc3C)c2=O)cc1,11%,·,·,·,-12%
